Molecules are shown by their SMILES. Where “and” joins values, the source holds several entries; their conditions need not be identical. Identical values can stand only once. Calls of active or inactive are those of the source.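 The calls were made as follows, unless noted: active = thallium flux through the channel raised or lowered by more than 3 SD from vehicle-only wells, actives on both sides; inactive = the rest.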

Experiment [1] in a line: P. berghei load reduction in hepatocytes – cell-based, HepG2, luciferase luminescence, HepG2 viability, primary screen (AID 624349; in the data active = parasite load remaining mostly below about 12%, no sharp cut-off; inactive = mostly above about 10%;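 also: 100% = mean of DMSO negative control wells on the same plate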). The note with it: P. berghei liver stage in HepG2, luciferase luminescence, concentration not given here; parasite load remaining: stronger effect = lower value; viability: measured here: HepG2 viability without parasites.
Experiment [2] in a line: signal quenchers or enhancers, Cy5 substrate/SSB – biochemical, NIH Clinical Collection, E. coli SSB, artefact control for HCV NS3 helicase inhibitor project (AID 743268; call rule not given here). To be noted: Cy5-oligo bound E. coli SSB, fluorescence interference.
The test system of experiment [3] is Hepatitis C virus NS3 helicase. Briefly: blockers of NS3h binding to DNA – biochemical, fluorescence polarization, NIH Clinical Collection, primary screen (AID 743270; call rule not given here). The note with it: NS3 helicase binding to Cy5-dT15 DNA, stronger effect = higher value, concentration not given here. A general note: In fluorescence polarisation assays a small probe gives low polarisation when free and higher when bound to something large.

For experiment [4], the target named is Single-stranded DNA-binding protein (Escherichia coli (strain K12)) (UniProt P0AGE0). Briefly: SSB-ssDNA binding inhibitors – biochemical, fluorescence polarization, NIH Clinical Collection, counter-screen for HCV NS3 helicase inhibitor project (AID 743271; in the data active = inhibition above about 28%). To be noted: E. coli SSB-DNA binding, stronger effect = higher value, concentration not given here.
A short description of experiment [5]: compounds distorting NS3 helicase fluorescence signal – biochemical, NIH Clinical Collection, artefact control for HCV NS3 helicase inhibitor project (AID 743272; call rule not given here;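 also: HCV NS3 helicase with a Cy5 labelled single stranded DNA probe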). To be noted: fluorescence interference counterscreen, HCV NS3 helicase assay; stronger effect = lower value. (Counterscreens check selectivity or assay interference.)
Experiment [6] in a line: modulation of C. elegans fzo-1 (AID 1259413; call rule not given here;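 also: fzo-1 mutant C. elegans worms in liquid wells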). The note with it: C. elegans fzo-1 modulator screen, mean read-out; stronger effect = higher value.
Experiment [7] is described as follows: viability loss with induced miR-34 in A549 – imaging, A549 dox-inducible miR-34, nuclei and caspase counts, primary screen (AID 1347080;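 active = compounds whose cell count with miR-34 switched on is under 0.7 times the count with it off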). The note with it: A549 miR-34 inducible, Hoechst nuclei count, 48 h.
A short description of experiment [8]: MELAS cybrid and Rieske KO viability enhancers – cell-based, MELAS cybrids, Rieske KO mouse fibroblasts, CellTiter-Glo, primary screen (AID 1508586;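 active = mean z-score across replicates of 1.96 or higher in either the MELAS or the Rieske mutant cell line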;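 also: z relative to plate mean and SD of compound and empty wells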). To be noted: low glucose. (Cellular ATP, detected with luciferase, serves as a proxy for viable cell number.)
A short description of experiment [9]: galactose survival enhancers in mitochondrial complex I cybrids – cell-based, galactose medium, ATP luminescence, primary screen (AID 1645843;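 active = z-score of at least 1.8 in each of two replicates, scored against plate mean and spread of sample wells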;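 also: positive z means more ATP and so rescue of galactose-driven cybrid death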). The note with it: complex I mutant cybrid cells, 72 h, stronger effect = higher value.
Another experiment has as its system F380Y. The experiment in a line: BK channel mutant inhibitors and activators – cell-based, U2OS BacMam, thallium flux, beta subunits, selectivity assay, profiling panel (AID 1259406).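 Also: initial slope of Thallos dye fluorescence rise after thallium is added; log ratio against the mean of 0.3% DMSO vehicle wells on the same plate.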 The note with it: U2OS BacMam BK variants, at 30 µM.
The test system of a further experiment is F380Y/beta1. The description is as above. To be noted: U2OS BacMam BK variants, at 30 µM.
The subject of another experiment is F380Y/beta2Delta. The experiment is described as above. To be noted: U2OS BacMam BK variants, at 30 µM.
For a further experiment, the system named is F380Y/beta4. The experiment is described as above. To be noted: U2OS BacMam BK variants, at 30 µM.
Experiment [10] concerns the target Calcium-activated potassium channel subunit alpha-1 (Homo sapiens) + Leucine-rich repeat-containing protein 26 (Homo sapiens) (UniProt Q12791+Q2I0M4). The description is as above. The note with it: U2OS BacMam BK variants, F380Y/Slo1WT/gamma1, at 30 µM.
The next experiment has as its system R275C. The experiment is described as above. The note with it: U2OS BacMam BK variants, at 30 µM.
A further experiment has as its system R275C/beta1. Described as above. The note with it: U2OS BacMam BK variants, at 30 µM.
In another experiment the test system is R275C/beta2Delta. The experiment is described as above. The note with it: U2OS BacMam BK variants, at 30 µM.
A further experiment concerns R275C/beta4. The description is as above. To be noted: U2OS BacMam BK variants, at 30 µM.
For a further experiment, the system named is R275C/Slo1WT/beta2. Described as above. The note with it: U2OS BacMam BK variants, at 30 µM.
Experiment [11] deals with Neuropilin-2 / VEGF-C interaction (human). Briefly: small molecules blocking Neuropilin-2/VEGF-C interaction – biochemical, microplate binding format, z-score (AID 743281; call rule not given here). The note with it: microplate NRP2/VEGF-C binding assay; stronger effect = lower value.
The mark [12] stands for this setting: stronger effect = lower value, cell number ratio, induced over uninduced.
[13] abbreviates: measured here: relative caspase fold change +Dox/-Dox.
Where [14] appears, read: measured here: total cells with miR-34 induction, stronger effect = lower value.
[15] abbreviates: measured here: total cells without miR-34 induction.

Sequence of Calcium-activated potassium channel subunit alpha-1 (Homo sapiens) + Leucine-rich repeat-containing protein 26 (Homo sapiens) (Q2I0M4 whole entry, looked up, one chain of several): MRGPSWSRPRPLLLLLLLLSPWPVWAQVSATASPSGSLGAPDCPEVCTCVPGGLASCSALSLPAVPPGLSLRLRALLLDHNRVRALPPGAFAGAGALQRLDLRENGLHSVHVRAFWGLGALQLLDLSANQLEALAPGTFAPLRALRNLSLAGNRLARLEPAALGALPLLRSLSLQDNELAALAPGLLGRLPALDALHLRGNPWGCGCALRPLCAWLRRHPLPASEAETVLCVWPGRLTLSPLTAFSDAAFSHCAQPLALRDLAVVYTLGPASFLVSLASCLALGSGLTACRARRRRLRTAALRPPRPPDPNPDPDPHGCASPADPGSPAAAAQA

One may read the viability as a per cent measure of how many cells are alive, often set against a control. As a reminder, the inhibition is the change of the read-out against control, counted positive when it falls. As for `O=C(NC(CO)C(O)c1ccc([N+](=O)[O-])cc1)C(Cl)Cl` (centres undefined), in experiment [1], the parasite load remaining is 48.8% (inactive). Further, the viability in experiment [1] was found to be 87.3%. Besides, the fluorescence ratio is 0.1 (active) in experiment [2] and 1.03 (inactive) in experiment [5]. The inhibition in [3] is -4.09% (inactive); in experiment [4], 4.1% (inactive). Further, the mean signal in [6] was 263 (inactive). Moreover, the fold change in experiment [7] (setting [12]) is 0.967 (inactive) and 0.86 (inactive); in experiment [7] (setting [13]) it was 1.3 and 1.21. Further, the cell count is 7650 and 7730 in experiment [7] (setting [14]); 7910 and 8980 in experiment [7] (setting [15]). Besides, the z-score in experiment [8] (MELAS cybrid survival, CellTiter-Glo 48 h, stronger effect = higher value) was -0.304 (inactive); in experiment [8] (Rieske KO mouse fibroblast survival, CellTiter-Glo 72 h) it was 0.499; in experiment [9], 0.48 (inactive). Also, the log fold change Tl+ flux in the experiment with F380Y is -0.0332 (inactive); in the experiment on F380Y/beta1, 0.0194 (inactive); in the experiment with F380Y/beta2Delta, -0.0071 (inactive); with F380Y/beta4, 0.000156 (inactive); in experiment [10] it was 0.0379 (inactive); in the experiment with R275C, -0.0175 (inactive). Besides, the log fold change Tl+ flux in the experiment on R275C/beta1 was -0.0341 (inactive); in the experiment on R275C/beta2Delta, -0.00719 (inactive); in the experiment on R275C/beta4, 0.0483 (inactive); in the experiment with R275C/Slo1WT/beta2, 0.0603 (inactive).
As for `CCCCC(=O)OC1(C(=O)CO)CCC2C3CCC4=CC(=O)CCC4(C)C3C(O)CC21C` (centres undefined), the parasite load remaining in experiment [1] is 89.7% (inactive). The compound further gave a viability in experiment [1] of 100%. Besides, the figures for the fluorescence ratio in [2] and in experiment [5] were 1.04 (inactive) and 1.01 (inactive), respectively. Besides, the inhibition in [3] was -5.91% (inactive); in experiment [4] it was -5.05% (inactive). In experiment [6], the mean signal is 256 (inactive). Besides, the fold change in experiment [7] (setting [12]) was 0.983 (inactive); in [7] (setting [13]), 2.66. For the same compound, the figures for the cell count in experiment [7] (setting [14]) and in [7] (setting [15]) were 6880 and 7000, respectively. Besides, in [9], the z-score was 0.245 (inactive). For the same compound, the log fold change Tl+ flux in the experiment with F380Y was -0.858 (active); in the experiment with F380Y/beta1, -0.315 (active); with F380Y/beta2Delta, -0.396 (active); with F380Y/beta4 it was -0.379 (active); in [10], -0.495 (active); in the experiment on R275C it was 0.0146 (inactive). Also, the log fold change Tl+ flux is 0.44 (active) with R275C/beta1, 0.266 (active) with R275C/beta2Delta, 0.327 (active) with R275C/beta4 and -0.00582 (inactive) with R275C/Slo1WT/beta2.
For the compound `CC12CCC(=O)C=C1CCC1C2CCC2(C)C1CCC2(O)C(=O)CO` (centres undefined), the parasite load remaining in [1] was 47.2% (inactive). Moreover, in [1], the viability came out at 63.5%. Moreover, the fluorescence ratio in experiment [2] is 0.91 (inactive); in experiment [5] it was 0.84 (inactive). Moreover, the values for the inhibition in experiment [3] and in experiment [4] were -4.59% (inactive) and 1.18% (inactive), respectively. The z-score in experiment [11] is -0.624 (inactive); in experiment [9], 0.28 (inactive). The mean signal in experiment [6] is 241 (inactive). The values for the fold change in [7] (setting [12]) and in experiment [7] (setting [13]) were 1.28 (inactive) and 1.98, respectively. Moreover, the cell count was 7560 in experiment [7] (setting [14]) and 5920 in [7] (setting [15]). The log fold change Tl+ flux with F380Y is -0.0107 (inactive); in the experiment with F380Y/beta1 it was 0.000378 (inactive); in the experiment with F380Y/beta2Delta, 0.0311 (inactive); in the experiment on F380Y/beta4 it was 0.00388 (inactive); in [10], 0.0303 (inactive); in the experiment with R275C, 0.029 (inactive). For the same compound, the log fold change Tl+ flux in the experiment with R275C/beta1 is -0.042 (inactive); in the experiment with R275C/beta2Delta it was -0.0755 (inactive); in the experiment on R275C/beta4, -0.0135 (inactive); in the experiment on R275C/Slo1WT/beta2, -0.0119 (inactive).

(Values after PubChem BioAssay.)
